Reference: PubChem BioAssay (NCATS)
Inconclusive results are not listed. Where a call stands in place of a potency, no number is given. The source made the active and inactive calls. Calls come from the whole dose curve; as a rule, active = well fitted curve in the direction sought with a large enough effect; inconclusive = small, poorly fitted or top-dose-only effect, or another doubt; inactive = no such curve, though single readings can be large; an effect the other way counts as inactive or inconclusive.

Tests used:
[1] = target: Calcium and integrin-binding protein 1 (Homo sapiens) (UniProt Q99828); experiment: Primary qHTS for Identification of Calcium Integrin Binding Protein 1 (CIB1) Competitor (AID 1508620); conditions: CIB1-GST / FITC-alphaIIb peptide fluorescence polarization; series mostly up to 57.7 µM;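 note: GST tagged CIB1 binding a fluorescein labelled alphaIIb integrin peptide tracer; top concentration of the series differs between compounds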
Chain of Calcium and integrin-binding protein 1 (Homo sapiens) (Q99828 whole entry, looked up): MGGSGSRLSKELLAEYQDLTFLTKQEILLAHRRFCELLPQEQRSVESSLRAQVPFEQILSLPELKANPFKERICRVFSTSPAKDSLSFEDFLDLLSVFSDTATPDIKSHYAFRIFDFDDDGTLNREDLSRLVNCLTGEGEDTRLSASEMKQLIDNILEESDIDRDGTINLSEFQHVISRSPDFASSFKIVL
How it was run: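 Fluorescence polarization competition: GST-tagged CIB1 (1 uM final) preincubated with compound 15 min at room temperature, then FITC-labelled alphaIIb peptide (100 nM final) added. After 15 min at room temperature, polarization read at Ex 480/Em 540.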

[2] = Primary qHTS for small molecule stabilizers of the endoplasmic reticulum resident proteome: Secreted ER Calcium Modulated Protein (SERCaMP) assay (AID 1508630); conditions: SH-SY5Y GLuc-SERCaMP (Gaussia luciferase released on ER calcium loss) secretion, thapsigargin, luminescence; series mostly up to 38.4 µM
How it was run: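 The SH-SY5Y reporter protocol was run at 3 concentrations up to 38.3 uM (primary) or 11 concentrations (follow-up): 16 h compound, 100 nM thapsigargin for 4 h, then extracellular luciferase luminescence.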

| Compound | outcome [1] | Potency [2] |
| --- | --- | --- |
| CC(C)(N)C(=O)N[C@H](COCc1ccccc1)C(=O)N1CCC2(CC1)CN(S(C)(=O)=O)c1ccccc12 | inactive | inactive |
| CN(C)C(=O)c1ccc(S(=O)(=O)c2ccc(NC(=O)[C@@](C)(O)C(F)(F)F)c(Cl)c2)cc1 | inactive | inactive |
| COc1ccc(-c2ccc3c(N4CCOC[C@H]4C)nc(N4CCOC[C@H]4C)nc3n2)cc1CO | inactive | inactive |
| CCOc1ccc(Cc2cc([C@@H]3O[C@H](CO)[C@@H](O)[C@H](O)[C@@H]3O)ccc2Cl)cc1 | inactive | inactive |
| COc1ccc([C@@H]2CC(=O)c3c(O)cc(O[C@@H]4O[C@H](CO[C@@H]5O[C@@H](C)[C@H](O)[C@@H](O)[C@@H]5O)[C@@H](O)[C@H](O)[C@@H]4O)cc3O2)cc1O | inactive | inactive |
| OCCC#Cc1nc(-c2ccc(F)cc2)c(-c2ccncc2)n1CCCc1ccccc1 | inactive | inactive |
| CC(C)OC(=O)C1=CN(C(=O)c2ccc(F)c(F)c2)CC(C)(C)c2c1[nH]c1ccccc21 | inactive | inactive |
| CCOC(=O)N[C@@H]1CC[C@@H]2[C@@H](C1)C[C@H]1C(=O)O[C@H](C)[C@H]1[C@@H]2C=Cc1ccc(-c2cccc(F)c2)cn1 | inactive | inactive |
| O=C(C1CC1)N1CC[C@@H](Cn2c(-c3ccc(-c4ccc5occc5c4)cc3)nc3cnccc32)C1 | inactive | inactive |
| NC(=O)c1ccc(-c2nc(-c3ccc4c(c3)OCO4)c(-c3ccccn3)[nH]2)cc1 | inactive | inactive |
| CC(=O)NC(C)c1ccc(Oc2ccc(OC(C)C)cc2)cc1 (stereo not given) | inactive | inactive |
| CCCS(=O)(=O)Nc1ccc(F)c(C(=O)c2c[nH]c3ncc(-c4ccc(Cl)cc4)cc23)c1F | inactive | inactive |
| CNCc1ccc(-c2[nH]c3cc(F)cc4c3c2CCNC4=O)cc1 | inactive | inactive |
| CCn1c(-c2nonc2N)nc2c(C#CC(C)(C)O)ncc(OC[C@H]3CCCNC3)c21 | inactive | inactive |
| CS(=O)(=O)c1ccc(C(=O)Nc2ccc(Cl)c(-c3ccccn3)c2)c(Cl)c1 | inactive | inactive |
| O=C(C=Cc1ccc(/C=C/C(=O)Nc2ccc(C3=NCCN3)cc2)cc1)Nc1ccc(C2=NCCN2)cc1 | inactive | inactive |
| Nc1cccc(S(=O)(=O)N2CCCN(S(=O)(=O)c3ccc4c(c3)OCCO4)CC2)c1 | inactive | inactive |
| Cn1c(=O)c(F)c(Nc2ccc(I)cc2F)c2c(=O)n(C[C@@H](O)CO)cnc21 | inactive | inactive |
| C[C@]12CC[C@H](O)CC1=CC[C@@H]1[C@H]2CC[C@]2(C)C(c3cccnc3)=CC[C@H]12 | inactive | inactive |
| Cc1c(CCOc2ccc(C(=O)O)cc2)c2cc(Cl)ccc2n1C(c1ccccc1)c1ccccc1 | inactive | inactive |
